Each structure is given as a SMILES string. “And” between values parts separate entries of the source, which are not always exact repeats. Equal entries are not always repeated. Results filed as inconclusive are left out. The source made the active and inactive calls. Calls come from the whole dose curve; as a rule, active = well fitted inhibition curve with a large enough effect; inconclusive = small, poorly fitted or top-dose-only effect; inactive = flat fitted curve, though single readings scatter.
% is set by controls: 0 for no effect and ±100 for the full control effect; potency is the fitted concentration of half-maximal effect.

This experiment has as its system KB-3-1. The experiment can be described thus: Cytotoxic Profiling of Annotated Libraries Using Quantitative High-Throughput Screening (AID 1296008). Note: nearly all actives have a fitted effect of over 60% in size. The settings on record: Five cell lines viability, CellTiter-Glo ATP luminescence, 48-72 h; max response: stronger effect = lower value. The method in brief: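 Cells exposed to compounds for 48 or 72 hr at 37 degrees Celsius. Viability read as ATP-coupled luminescence with CellTiter-Glo after 10 min at room temperature.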
`CCCCCCCCCCCCCCCC(=O)O[C@@H]1CC(C)=C(/C=C/C(C)=C/C=C/C(C)=C/C=C/C=C(C)/C=C/C=C(C)/C=C/C2=C(C)C[C@@H](OC(=O)CCCCCCCCCCCCCCC)CC2(C)C)C(C)(C)C1`: the max response was -27.5% (inactive).

As to `O=C(O)c1cc2ccccc2c(Cc2c(O)c(C(=O)O)cc3ccccc23)c1O`, the max response is -8.98% (inactive).

For the compound `CCOC(=O)c1csc(Nc2ccc(Cl)cc2)n1`, the max response is -19% (inactive).

For the compound `OCC(O)COc1ccc(Cl)cc1` (stereo not given), the max response is -9.74% (inactive).

Regarding `C/C=C(/CC[C@@H](C)[C@H]1CC[C@H]2C3=CC[C@H]4[C@H](C)[C@@H](O)CC[C@]4(C)[C@H]3CC[C@]12C)C(C)C`, the max response is -22.1% (inactive).

As to `NNc1nnc(Cc2ccncc2)c2ccccc12`, the max response is -26.3% (inactive).

For `C=C1C(=O)O[C@@H]2[C@H]3C(C)=CC(=O)C3=C(C)[C@@H](OC(=O)/C(C)=C\C)[C@H](O)[C@@H]12`, the max response was 5.28% (inactive).

`C[C@H]1C[C@@H]2[C@H]([C@@H](O)C[C@@]3(C)[C@H]2CC[C@]3(O)C(=O)COC(=O)CCC(=O)O)[C@@]2(C)C=CC(=O)C=C12`: the max response was -6.8% (inactive).

With `CCCC1([C@H](O)C/C=C/[C@H]2[C@H](O)CC(=O)[C@@H]2CCCCCCC(=O)OC)CCC1`, the max response was -18.2% (inactive).

Take `CCOC(=O)[C@H](CCc1ccccc1)N[C@H]1CCCN2CCC[C@@H](C(=O)O)N2C1=O`: the max response was 1.33% (inactive).

As for `CC(C)c1cccc(C(C)C)c1NC(=O)Nc1ccc(Sc2ccc([N+](=O)[O-])cc2)cc1`, the Potency was 10.3 µM (active).

Take `CCCCCCCCCCCCCCCC(=O)OC[C@@H](COP(=O)([O-])OCC[N+](C)(C)C)OC(=O)CCCCCCCCCCCCCCC`: the max response was 1.61% (inactive).

Consider `O=P(O)(O)OC(Cn1cncn1)(Cn1cncn1)c1ccc(F)cc1F`, for which the max response was -21.6% (inactive).

As for `O=C(Nc1cccc(C(F)(F)F)c1)Nc1ccc(Br)cc1-c1nn[nH]n1`, the max response is 7.51% (inactive).

On to `Oc1cccc(-c2c3nc(c(-c4cccc(O)c4)c4ccc([nH]4)c(-c4cccc(O)c4)c4nc(c(-c5cccc(O)c5)c5ccc2[nH]5)CC4)C=C3)c1`, for which the Potency is 16.4 µM (active).

On to `COCc1c(Cl)ccc2c1CC[C@H]2c1ncc[nH]1`, for which the max response was -11.1% (inactive).

Consider `CC(=O)S[C@@H]1CC2=CC(=O)CC[C@]2(C)[C@H]2CC[C@@]3(C)[C@@H](CC[C@@]34CCC(=O)O4)[C@H]12`, for which the max response is -24% (inactive).

Turning to `FC(F)(F)c1ccccc1-c1cc(C(F)(F)F)c2nc(C3=NOC4(CCCCC4)C3)[nH]c2c1`, the max response was -18.9% (inactive).

Consider `C[C@H]1C[C@H]2[C@@H]3CCC4=CC(=O)C=C[C@]4(C)[C@@]3(F)[C@@H](O)C[C@]2(C)[C@@]1(O)C(=O)CCl`, for which the max response was -8.19% (inactive).

For the compound `C=C[C@]1(C)C[C@@H](OC(=O)CO)[C@]2(C)[C@H](C)CC[C@]3(CCC(=O)[C@H]32)[C@@H](C)[C@@H]1O`, the max response is -28.5% (inactive).

For `CC(=O)[C@@]1(O)CC[C@H]2[C@@H]3C=C(Cl)C4=CC(=O)CC[C@]4(C)[C@H]3CC[C@@]21C`, the max response is -17.5% (inactive).

For `CCCCC(=O)O`, the max response is -12.9% (inactive) and -9.7% (inactive).

Turning to `CCN(CC)c1ccc(N=Nc2ccc(S(=O)(=O)N(C)C)cc2)c(S(=O)(=O)NCC[n+]2ccccc2)c1`, the max response is -15.2% (inactive).

As to `O=S(O)CNc1ccc(S(=O)(=O)c2ccc(NCS(=O)O)cc2)cc1`, the max response is -17.8% (inactive).

On to `C[N+](C)(CCCCCC[N+](C)(C)C1c2ccccc2-c2ccccc21)C1c2ccccc2-c2ccccc21`, for which the max response is -17.2% (inactive).

`CC(C)(C)CC(=O)OCC(=O)[C@@]12OC(C)(C)O[C@@H]1C[C@H]1[C@@H]3CCC4=CC(=O)C=C[C@]4(C)[C@@]3(F)[C@@H](O)C[C@@]12C`: the max response was 0.193% (inactive).

For the compound `NC(=O)C[C@@H](N)C(=O)O`, the max response is -17.1% (inactive).

In the case of `CC(=O)O[C@H]1C[C@@H]2CC[C@@H]3[C@H](CC[C@@]4(C)[C@H]3C[C@H](N3CC[N+](C)(C)CC3)[C@@H]4OC(C)=O)[C@@]2(C)C[C@@H]1N1CC[N+](C)(C)CC1`, the max response was -0.194% (inactive).

Consider `CNC[C@@H]1CC[C@@H](N)[C@@H](O[C@H]2[C@H](O)[C@@H](O[C@H]3OC[C@](C)(O)[C@H](NC)[C@H]3O)[C@H](N)C[C@@H]2N)O1`, for which the max response was -26.6% (inactive).

For the compound `CC(C)(C)NC(=O)[C@H]1CC[C@H]2[C@@H]3CC=C4C=C(C(=O)O)CC[C@]4(C)[C@H]3CC[C@]12C`, the max response was -6.72% (inactive).
